# Measured values from PubChem BioAssay (NCATS).
# Where “and” joins values, the source holds several entries; their conditions need not be identical. Equal values may be shown once. A number with no mark means an inactive call. Results filed as inconclusive are left out. Calls of active or inactive are those of the source. Unless noted, calls follow the shape of the dose curve; as a rule, active = well fitted curve in the direction sought with a large enough effect; inconclusive = small, poorly fitted or top-dose-only effect, or another doubt; inactive = no such curve, though single readings can be large; an effect the other way counts as inactive or inconclusive.
# Legend:
# [1] = molecular target: Cytochrome P450 2C19 (Homo sapiens) (UniProt P33261); experiment: qHTS Assay for Inhibitors and Substrates of Cytochrome P450 2C19 (AID 899); also: % is scaled to controls: 0 for no effect and ±100 for the full control effect; nearly all actives have a fitted effect of over 60% in size
# How it was run: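 5nM enzyme + 10uM Luciferin-H EGE (=KM), 50mM KPO4; cpd pin-transferred, 10 min 37C; NADPH regen, 60 min 37C; stopped w/ luciferin detection reagent, 20 min; luminescence. Normalized to 57uM ketoconazole (AC100).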
# [2] = Cell Viability - Hek293 (AID 427;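 active = compounds whose dose-response curve shows a full or clear partial loss of cell viability, called from curve shape rather than a numeric limit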;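 also: potency is read from the fitted curve at half-maximal effect; cells exposed to compound for 40 hours at 37 °C before reading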); conditions: qHTS
# How it was run: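 Luminescent ATP read-out (CellTiter-Glo, 20 min RT) after 40 hr compound exposure at 37 °C in complete medium. Signal normalized to DMSO (basal) and 100 uM tamoxifen (100% inhibition); concentration-response fitted with the standard Hill equation to give AC50.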
# [3] = Cell Viability - SK-N-SH (AID 435; calls by dose curve;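 also: potency is read from the fitted curve at half-maximal effect; compound exposure lasted 40 h at 37 °C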); conditions: SK-N-SH neuroblastoma cell viability qHTS
# How it was run: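 Luminescent ATP signal served as the viability read-out after 40 hours of compound treatment of human neuroblastoma SK-N-SH cells. Concentration-response data, scaled between DMSO and 100 uM tamoxifen, gave AC50 values by standard Hill modeling.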
# [4] = Cell Viability - HUV-EC-C (AID 542); also: nearly all actives have a fitted effect of over 35% in size; also: potency is read from the fitted curve at half-maximal effect
# How it was run: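 qHTS cytotoxicity: HUV-EC-C, 1000 cells/well, 5 hr settle, compound 40 hr 37 °C, CellTiter-Glo, luminescence. AC50 via Hill equation.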
# [5] = Cell Viability - SH-SY5Y (AID 544); conditions: SH-SY5Y neuroblastoma cell viability; viability change, negative = cytotoxic: at 92.2 µM (top of the series); also: nearly all actives have a fitted effect of over 55% in size; also: potency is read from the fitted curve at half-maximal effect
# How it was run: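 Luminescent ATP read-out (CellTiter-Glo) measures loss of viable SH-SY5Y neuroblastoma cells after 40 hr compound exposure at 37 °C. AC50 values derive from standard Hill modelling of qHTS concentration-response data.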
# [6] = Cellular Toxicity (caspase-3) HUV-EC-C (AID 656)
# How it was run: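 qHTS; HUV-EC-C, 1000 cells/well; 5 hr settle, 16 hr cmpd, 37°C; Caspase-Glo 3/7, 20 min RT; luminescence. Norm: DMSO = 0%, tamoxifen 100 uM = 100%. Hill-fit AC50.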
# [7] = Cellular Toxicity (caspase-3) BJ (AID 658);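 also: 0% = DMSO basal and 100% = 10 µM staurosporine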
# How it was run: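 Readout: Caspase-Glo 3/7 luminescence increase in BJ cells after 16 hr treatment at 37 °C. Staurosporine and tamoxifen served as positive controls; AC50 values came from Hill modelling of data normalized to DMSO and 10 uM staurosporine.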
# [8] = Cellular Toxicity (caspase-3) MRC-5 (AID 659);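 also: 0% = DMSO basal and 100% = 10 µM staurosporine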
# How it was run: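 Concentration-dependent caspase 3/7 activation is measured in human normal lung fibroblasts (MRC-5) following 16-hour treatment. AC50 values come from standard Hill-equation modeling of luminescence normalized to DMSO and 10 uM staurosporine.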
# [9] = Cellular Toxicity (caspase-3) Mesangial (AID 660); conditions: Potency: caspase-3 activation;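 also: combined caspase 3 and 7 activity read by Caspase-Glo luminescence; cells exposed to compound for 16 h before the caspase read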
# How it was run: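 Mesangial cells, 1000/well, 5 h settle at 37 °C; compound 16 h, 37 °C; Caspase-Glo 3/7 reagent 20 min RT; luminescence. Norm.: DMSO = 0%, tamoxifen 100 uM = 100%. AC50, Hill fit.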
# [10] = Cellular Toxicity (caspase-3) Hek293 (AID 664); conditions: HEK293 caspase-3 activation, DMSO = 0%, 100 µM tamoxifen = 100%; at 92.2 µM (top of the series);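 also: cells exposed to compound for 16 h at 37 °C before readout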
# How it was run: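 Cells plated, 5 hr at 37 °C; compounds added; 16 hr at 37 °C; Caspase-Glo 3/7 reagent, 20 min RT; luminescence read. Activation expressed relative to DMSO and 100 uM tamoxifen, AC50 by Hill model.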
# [11] = Cellular Toxicity (caspase-3) N2a (AID 665);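 also: compound exposure lasted 16 h at 37 °C before readout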
# How it was run: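 N2a cells, 1500/well, 5 h settle at 37 °C; cpd 16 h, 37 °C; Caspase-Glo 3/7, 1 h RT; luminescence. Norm: DMSO = 0, 10 uM staurosporine = 100%. AC50, Hill fit.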
# [12] = Cell Viability - LYMP1-003 - Assay at 24 hr (AID 963); also: potency is read from the fitted curve at half-maximal effect;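 as to viability change, negative = cytotoxic: plate controls were DMSO only for no effect and tetraoctylammonium bromide positive control for full effect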
# How it was run: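 Cells seeded at 2500/well, 5 hr at 37 C; compounds added; 24 hr at 37 C; CellTiter-Glo added, 30 min room temperature; luminescence read. Decrease in ATP taken as cytotoxicity, AC50 from Hill modelling.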
# [13] = Cell Viability - LYMP2-003 (AID 965);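 also: cells exposed to compounds for 24 h before reading; nearly all actives have a fitted effect of over 50% in size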; also: potency is read from the fitted curve at half-maximal effect
# How it was run: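 Seed 2500 lymphoblastoid cells/well; incubate 5 hr, 37 C; add compounds; incubate 24 hr, 37 C; add CellTiter-Glo, 30 min RT; read luminescence. AC50 from Hill fit.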
# [14] = Cell Viability - LYMP2-015 (AID 971); also: nearly all actives have a fitted effect of over 55% in size; also: potency is read from the fitted curve at half-maximal effect
# How it was run: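 Luminescent ATP read-out (CellTiter-Glo) served as the viability measure after lymphoblastoid cells were exposed to compounds for 24 hours at 37 C. Concentration-response data were fitted with the Hill equation to give AC50.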
# [15] = Cell Viability - LYMP2-019 (AID 973); also: nearly all actives have a fitted effect of over 55% in size; also: potency is read from the fitted curve at half-maximal effect
# How it was run: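 Luminescent ATP read-out (CellTiter-Glo, 30 min room temperature) served as the viability measure after 24 hr treatment of lymphoblastoid cells at 37 C. Concentration-response data were fitted to the Hill equation for AC50.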
# [16] = Cell Viability - LYMP2-016 (AID 984); also: nearly all actives have a fitted effect of over 55% in size; also: potency is read from the fitted curve at half-maximal effect
# How it was run: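 Cells were seeded at 2500 per well and rested 5 hr before a 24 hr compound exposure at 37 C. Viability was then gauged as cellular ATP by luciferase luminescence, with AC50 values fitted to the Hill equation.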
# [17] = Cell Viability - LYMP2-018 (AID 985); also: nearly all actives have a fitted effect of over 50% in size; also: potency is read from the fitted curve at half-maximal effect
# How it was run: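 Luminescent ATP signal (CellTiter-Glo, read after 30 min at room temperature) reports viable cells after 24 hr compound treatment at 37 C. Concentration-response data were fitted to the standard Hill equation for AC50.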
# [18] = molecular target: Tumor necrosis factor (Homo sapiens) (UniProt P01375); experiment: qHTS assay to identify small molecules that stimulate Tumor Necrosis Factor-alpha (TNF-alpha) secretion (AID 651757; active = well fitted curve in the direction sought with a large enough effect in the signal ratio; the % refers to the signal ratio; also: 0% is about no effect)
# How it was run: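 Read-out is HTRF, a TR-FRET sandwich of cryptate- and XL665-labeled anti-TNF-alpha antibodies detecting cytokine secreted by THP-1 cells. Cells had been incubated with test compounds at 37 C for 17 hrs beforehand.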
# [19] = qHTS assay for cell viability of HEK293 cells (AID 743288); conditions: ATP luminescence (CellTiter-Glo), 18 h; max response: active compounds read low; also: nearly all actives have a fitted effect of over 50% in size; also: potency is read from the fitted curve at half-maximal effect; as to max response: % is scaled to controls: 0 for no effect and ±100 for the full control effect
# How it was run: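 HEK293 parental, 2,000 cells/well; ≥5 h pre-incubation 37 C; pintool compound addition; 18 h, 37 C; CellTiter-Glo 30 min RT; luminescence read.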
# [20] = qHTS assay for cell viability of the p53RE-bla HCT-116 cell line (AID 743292); also: nearly all actives have a fitted effect of over 55% in size; also: potency is read from the fitted curve at half-maximal effect
# How it was run: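 CellSensor p53RE-bla HCT-116 cells (4,000/well) pre-incubated 5 h at 37 C, then exposed to compounds in DMSO for 16 h at 37 C. Viability read as ATP content by CellTiter-Glo luminescence after 30 min at room temperature.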
# Sequence of Cytochrome P450 2C19 (Homo sapiens) (P33261 whole entry, looked up): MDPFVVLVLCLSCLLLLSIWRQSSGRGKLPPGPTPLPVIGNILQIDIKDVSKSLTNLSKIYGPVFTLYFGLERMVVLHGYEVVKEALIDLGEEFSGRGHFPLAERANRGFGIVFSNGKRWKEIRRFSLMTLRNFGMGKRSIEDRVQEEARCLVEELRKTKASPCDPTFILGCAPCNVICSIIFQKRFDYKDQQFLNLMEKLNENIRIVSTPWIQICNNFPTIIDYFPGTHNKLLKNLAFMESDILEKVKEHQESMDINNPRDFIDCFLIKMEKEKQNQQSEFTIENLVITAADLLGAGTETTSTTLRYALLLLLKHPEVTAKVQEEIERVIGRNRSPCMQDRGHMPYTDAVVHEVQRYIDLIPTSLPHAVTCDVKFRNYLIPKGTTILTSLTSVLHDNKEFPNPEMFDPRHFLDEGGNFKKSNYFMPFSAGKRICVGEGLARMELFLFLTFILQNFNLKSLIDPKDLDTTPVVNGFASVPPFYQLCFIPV
# Sequence of Tumor necrosis factor (Homo sapiens) (P01375 whole entry, looked up): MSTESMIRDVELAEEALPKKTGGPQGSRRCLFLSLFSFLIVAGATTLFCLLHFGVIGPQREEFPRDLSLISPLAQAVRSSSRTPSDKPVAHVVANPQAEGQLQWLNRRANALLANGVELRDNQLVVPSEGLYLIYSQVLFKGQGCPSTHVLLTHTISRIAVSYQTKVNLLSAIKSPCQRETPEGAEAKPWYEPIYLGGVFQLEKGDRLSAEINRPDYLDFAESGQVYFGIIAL
compound,measurement,setting,value
C=C[C@@H]1CN2CC[C@H]1C[C@H]2[C@@H](O)c1ccnc2ccccc12,Potency,[1],inactive
FC(F)(F)c1ccc(Cl)cc1,Potency,[2],> 92 µM
same,Potency,[3],> 92 µM
same,Potency,[4],inactive
same,Potency,[5],inactive
same,outcome,[6],inactive
same,outcome,[7],inactive
same,outcome,[8],inactive
same,Potency,[9],inactive
same,caspase-3 activation,[10],3.4%
same,outcome,[11],inactive
same,Potency,[12],inactive
same,Potency,[13],inactive
same,Potency,[14],inactive
same,Potency,[15],inactive
same,Potency,[16],inactive
same,Potency,[17],inactive
same,Potency,[18],inactive
same,max response,[19],-1.88% and 4.63%
same,Potency,[20],inactive
[CH3][Hg][Cl],Potency,[2],33.3 µM (active)
same,Potency,[3],17.4 µM (active)
same,Potency,[4],15.8 µM (active)
same,Potency,[5],2.51 µM (active)
same,outcome,[6],inactive
same,outcome,[7],inactive
same,outcome,[8],inactive
same,caspase-3 activation,[10],-9.46%
same,outcome,[11],inactive
same,Potency,[12],50.1 µM (active)
same,Potency,[13],5.01 µM (active)
same,Potency,[14],3.16 µM (active)
same,Potency,[15],5.01 µM (active)
same,Potency,[16],3.98 µM (active)
same,Potency,[17],3.16 µM (active)
same,Potency,[18],inactive
same,Potency,[19],39.8 µM (active)
C[C@@H]1CC[C@@]2(OC1)O[C@H]1[C@@H](O)[C@H]3[C@@H]4CC[C@H]5C[C@@H](O[C@@H]6O[C@H](CO)[C@H](O[C@@H]7O[C@H](CO)[C@@H](O)[C@H](O[C@@H]8OC[C@@H](O)[C@H](O)[C@H]8O)[C@H]7O[C@@H]7O[C@H](CO)[C@@H](O)[C@H](O[C@@H]8O[C@H](CO)[C@@H](O)[C@H](O)[C@H]8O)[C@H]7O)[C@H](O)[C@H]6O)[C@H](O)C[C@]5(C)[C@H]4CC[C@]3(C)[C@H]1[C@@H]2C,Potency,[2],27.5 µM (active)
same,Potency,[3],28.5 µM (active)
same,Potency,[4],25.1 µM (active)
same,Potency,[5],15.8 µM (active)
same,outcome,[6],inactive
same,outcome,[7],inactive
same,outcome,[8],inactive
same,Potency,[9],inactive
same,caspase-3 activation,[10],-8.63%
same,outcome,[11],inactive
same,Potency,[12],7.94 µM (active)
same,Potency,[13],20 µM (active)
same,Potency,[14],15.8 µM (active)
same,Potency,[15],12.6 µM (active)
same,Potency,[16],25.1 µM (active)
same,Potency,[17],25.1 µM (active)
same,Potency,[18],inactive
same,Potency,[19],25.1 µM (active)
same,Potency,[20],35.5 µM (active)
CCN1C[C@@]2(C)CC[C@H](O)[C@@]34[C@@H]5C[C@H]6[C@H](O)[C@@H]5[C@](O)(C[C@@H]6OC)[C@H](C[C@@H]23)[C@H]14,Potency,[1],inactive
C[C@@]12CC[C@H](O)C[C@@H]1CC[C@H]1[C@H]2C[C@@H](O)[C@]2(C)[C@@H](C3=CC(=O)OC3)CC[C@@]12O,Potency,[1],inactive
O=[N+]([O-])c1ccccc1Cl,Potency,[2],> 92 µM
same,Potency,[3],> 92 µM
same,max response,[19],-0.622% and -10.4%
CCCCCCCCn1sccc1=O,Potency,[2],35.3 µM (active)
same,Potency,[3],14.2 µM (active)
same,Potency,[4],25.1 µM (active)
same,Potency,[5],3.98 µM (active)
same,outcome,[6],inactive
same,outcome,[7],inactive
same,outcome,[8],inactive
same,caspase-3 activation,[10],-9.61%
same,outcome,[11],inactive
same,Potency,[12],25.1 µM (active)
same,Potency,[13],6.31 µM (active)
same,Potency,[14],3.16 µM (active)
same,Potency,[15],3.98 µM (active)
same,Potency,[16],6.31 µM (active)
same,Potency,[17],5.01 µM (active)
same,Potency,[18],inactive
same,Potency,[20],inactive
N#CSCSC#N,Potency,[2],34.5 µM (active)
same,Potency,[3],14 µM (active)
same,Potency,[4],25.1 µM (active)
same,Potency,[5],1 µM (active)
same,outcome,[6],inactive
same,outcome,[7],inactive
same,Potency,[9],inactive
same,caspase-3 activation,[10],-10.2%
same,outcome,[11],inactive
same,Potency,[12],25.1 µM (active)
same,Potency,[13],10 µM (active)
same,Potency,[14],5.01 µM (active)
same,Potency,[15],5.01 µM (active)
same,Potency,[16],7.94 µM (active)
same,Potency,[17],7.94 µM (active)
same,Potency,[18],inactive
same,Potency,[19],28.2 µM (active)
same,Potency,[20],50.1 µM (active)
COP(=O)(OC)O/C(=C\Cl)c1cc(Cl)c(Cl)cc1Cl,Potency,[3],33.5 µM (active)
same,"viability change, negative = cytotoxic",[5],-89.6% (active)
same,outcome,[6],inactive
same,outcome,[7],inactive
same,outcome,[8],inactive
same,Potency,[9],inactive
same,caspase-3 activation,[10],-4.53%
same,outcome,[11],inactive
same,Potency,[12],inactive
same,Potency,[13],inactive
same,Potency,[14],inactive
same,Potency,[15],inactive
same,Potency,[16],inactive
same,Potency,[18],inactive
same,max response,[19],-7.38%
same,Potency,[20],inactive
